Measurements from PubChem BioAssay (NCATS).
Several values for one entry are separate records, joined by “and”; a condition that tells them apart may be missing. Identical values can stand only once. Records with an inconclusive call do not appear. Activity calls are given as the source filed them. Unless noted, calls come from the whole dose curve; as a rule, active = well fitted curve in the direction sought with a large enough effect; inconclusive = small, poorly fitted or top-dose-only effect, or another doubt; inactive = no such curve, though single readings can be large; an effect the other way counts as inactive or inconclusive.

Legend:
[1] = molecular target: Cellular tumor antigen p53 (Homo sapiens) (UniProt P04637); assay: Primary qHTS for small molecule compounds that upregulate eGFP-tagged delta133p53alpha (in N-terminal) cells. (AID 2060322); settings: NCI-H358 eGFP-delta133p53alpha fluorescence, 24 h; activation: hits give high values; note: nearly all actives have a fitted effect of over 75% in size; note: potency is the fitted concentration of half-maximal effect;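 for activation: 0% = DMSO vehicle and 100% = reference activator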
Cellular tumor antigen p53 (Homo sapiens), sequence (P04637 whole entry, looked up): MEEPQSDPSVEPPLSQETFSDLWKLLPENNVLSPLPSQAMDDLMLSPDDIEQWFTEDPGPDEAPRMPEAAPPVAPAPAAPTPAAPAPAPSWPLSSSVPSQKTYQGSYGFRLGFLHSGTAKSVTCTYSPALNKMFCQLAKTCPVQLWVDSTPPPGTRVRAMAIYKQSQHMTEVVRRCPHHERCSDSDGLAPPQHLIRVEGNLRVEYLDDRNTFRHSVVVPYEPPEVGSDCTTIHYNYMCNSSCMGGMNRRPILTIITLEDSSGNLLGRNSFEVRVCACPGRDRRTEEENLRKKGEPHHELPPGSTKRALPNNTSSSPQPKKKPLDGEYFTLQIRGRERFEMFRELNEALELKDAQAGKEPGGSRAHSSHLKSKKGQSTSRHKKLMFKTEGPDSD
Summary of the method: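 NCI-H358 cells pre-induced 24 h with 10 ng/ml doxycycline to express N-terminal eGFP-delta133p53alpha, then dosed 24 h at 37C without doxycycline; fixed, Hoechst-stained, GFP intensity by laser scanning cytometry, normalized to DMSO (0%) and 57.5 uM 5-azacytidine (100%).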

[2] = molecular target: Aldehyde dehydrogenase, mitochondrial (Homo sapiens) (UniProt P05091); assay: qHTS for Inhibitors of the Aldehyde Dehydrogenase Family (ALDH2) Confirmatory screens (AID 2061303; active = well fitted inhibition curve with a large enough effect; title and protocol of this record describe different tests; note: nearly all actives have a fitted effect of over 45% in size; note: potency is the fitted concentration of half-maximal effect); settings: ALDH inhibition qHTS; series mostly up to 45.4 µM
[3] = qHTS for Inhibitors of the Aldehyde Dehydrogenase Family (ALDH1A2, ALDH1A3, ALDH2, ALDH3A1) (AID 2061307); settings: ALDH inhibition qHTS; series mostly up to 50.3 µM; note: nearly all actives have a fitted effect of over 50% in size; for Potency: test system not described further here; potency is the fitted concentration of half-maximal effect
[4] = molecular target: Aldehyde dehydrogenase, mitochondrial (Homo sapiens) (UniProt P05091); assay: qHTS for Inhibitors of the Aldehyde Dehydrogenase Family (ALDH2) Primary screen (AID 2061308); settings: ALDH2 enzyme inhibition qHTS, 1536-well; series mostly up to 56 µM; note: nearly all actives have a fitted effect of over 55% in size; note: potency is the fitted concentration of half-maximal effect
[5] = molecular target: Retinaldehyde dehydrogenase 3 (Homo sapiens) (UniProt P47895); assay: qHTS for Inhibitors of the Aldehyde Dehydrogenase Family (ALDH1A3) Validation screen (AID 2061312); settings: ALDH1A3 enzyme inhibition qHTS validation, fluorescence; series mostly up to 84.7 µM; note: % is set by controls: 0 for no effect and ±100 for the full control effect; nearly all actives have a fitted effect of over 45% in size
[6] = molecular target: Retinaldehyde dehydrogenase 3 (Homo sapiens) (UniProt P47895); assay: qHTS for Inhibitors of the Aldehyde Dehydrogenase Family (ALDH1A3) Primary screen (AID 2061315); settings: ALDH inhibition qHTS; series mostly up to 56 µM; note: potency is the fitted concentration of half-maximal effect
[7] = molecular target: Aldehyde dehydrogenase 1A1 (Homo sapiens) (UniProt P00352); assay: qHTS for Inhibitors of the Aldehyde Dehydrogenase Family (ALDH1A1) Confirmatory screens (AID 2061316); settings: ALDH inhibition qHTS; series mostly up to 47.3 µM; note: nearly all actives have a fitted effect of over 65% in size; note: potency is the fitted concentration of half-maximal effect
[8] = molecular target: Retinal dehydrogenase 2 (Homo sapiens) (UniProt O94788); assay: qHTS for Inhibitors of the Aldehyde Dehydrogenase Family (ALDH1A2) Confirmation screens (AID 2061314); settings: ALDH1A2 enzyme inhibition qHTS confirmation; series mostly up to 45.9 µM; note: nearly all actives have a fitted effect of over 65% in size; note: potency is the fitted concentration of half-maximal effect
[9] = molecular target: Retinaldehyde dehydrogenase 3 (Homo sapiens) (UniProt P47895); assay: qHTS for Inhibitors of the Aldehyde Dehydrogenase Family (ALDH1A3) Confirmatory screens (AID 2061311); settings: ALDH inhibition qHTS; series mostly up to 46 µM; note: nearly all actives have a fitted effect of over 60% in size; note: potency is the fitted concentration of half-maximal effect
[10] = BET inhibitor-based combinations targeting novel dependencies in MECOM-rearranged (r) AML: SET-2 cell line (AID 2202231); settings: SET-2 AML cells viability, CellTiter-Glo luminescence, 48 h; viability: hits give low values, concentration not given here; note: nearly all actives have a fitted effect of over 35% in size; note: potency is the fitted concentration of half-maximal effect;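 for viability: plate controls were DMSO treated cells for no effect and wells without cells for full effect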
Summary of the method: (§1)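 Readout: CellTiter-Glo luminescence. Exposure: 48 h, 11 concentrations, 500 cells/well. Metric: AUC and within-line Z-AUC after DMSO/empty-well normalization.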

[11] = BET inhibitor-based combinations targeting novel dependencies in MECOM-rearranged (r) AML: OCI-AML3 cell line (AID 2202232); settings: CellTiter-Glo luminescence, 48 h; Potency: OCI-AML3 viability; series mostly up to 46 µM; note: nearly all actives have a fitted effect of over 35% in size; note: potency is the fitted concentration of half-maximal effect
Summary of the method: as §1

[12] = BET inhibitor-based combinations targeting novel dependencies in MECOM-rearranged (r) AML: MV-4-11 cell line (AID 2202233); settings: MV-4-11 AML viability, CellTiter-Glo luminescence, 48 h; series mostly up to 46 µM; note: nearly all actives have a fitted effect of over 45% in size; note: potency is the fitted concentration of half-maximal effect
Summary of the method: (§2)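 Seeding density was 500 cells/well, and drug exposure lasted 48 hr under standard culture conditions. Read-out used CellTiter-Glo reagent with a 15 min room-temperature incubation before luminescence measurement; AUC and Z-AUC summarize the normalized responses.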

[13] = BET inhibitor-based combinations targeting novel dependencies in MECOM-rearranged (r) AML: HNT-34 cell line (AID 2202234); settings: HNT-34 AML viability, CellTiter-Glo luminescence, 48 h; series mostly up to 46 µM; note: nearly all actives have a fitted effect of over 35% in size; note: potency is the fitted concentration of half-maximal effect
Summary of the method: as §2

[14] = BET inhibitor-based combinations targeting novel dependencies in MECOM-rearranged (r) AML: AML-191 cell line (AID 2202236; note: nearly all actives have a fitted effect of over 35% in size; note: potency is the fitted concentration of half-maximal effect); settings: AML-191 viability, CellTiter-Glo luminescence, 48 h; series mostly up to 46 µM
Summary of the method: as §1

[15] = BET inhibitor-based combinations targeting novel dependencies in MECOM-rearranged (r) AML: AML-194 cell line (AID 2202237; note: nearly all actives have a fitted effect of over 40% in size; note: potency is the fitted concentration of half-maximal effect); settings: AML-194 (MECOM-r AML) viability, CellTiter-Glo, 48 h; series mostly up to 46 µM
Summary of the method: as §1

[16] = BET inhibitor-based combinations targeting novel dependencies in MECOM-rearranged (r) AML: UCSD-AML1 cell line (AID 2202235); settings: UCSD-AML1 AML cells viability, CellTiter-Glo, 48 h; series mostly up to 46 µM; note: nearly all actives have a fitted effect of over 40% in size; note: potency is the fitted concentration of half-maximal effect
Summary of the method: as §2

S=C(c1ccc(-c2ccc(Cl)c(Cl)c2)o1)N1CCCCC1
inactive: activation [1] -7.64% | Potency [5] | Potency [6]
active: Potency [2] 2.83 µM | Potency [3] 12.7 µM | Potency [4] 22.4 µM | Potency [7] 5.04 µM

CSC(=O)OCC1=C[C@@H]2OC(=O)C3=CO[C@@H](O[C@@H]4O[C@H](CO)[C@@H](O)[C@H](O)[C@H]4O)[C@H]1[C@@H]32
inactive: activation [1] -22.1% | Potency [2] | Potency [3] | Potency [4] | Potency [8] | Potency [7]

CCC[C@H](N[C@@H](C)C(=O)N1[C@H](C(=O)O)C[C@@H]2CCCC[C@@H]21)C(=O)O
inactive: activation [1] -7.64% | Potency [2] | Potency [3] | Potency [4] | Potency [8] | Potency [6] | Potency [7]

NC(=O)c1cccc(-c2cc(OC(=O)NC3CCCCC3)ccc2O)c1
inactive: activation [1] 7% | Potency [2] | Potency [4] | Potency [9] | Potency [6]
active: Potency [3] 10.1 µM

C/C=C1\[C@H](O[C@@H]2O[C@H](CO)[C@@H](O)[C@H](O)[C@H]2O)OC=C(C(=O)OC)[C@H]1CC(=O)OC[C@H]1O[C@@H](OCCc2ccc(O)cc2)[C@H](O)[C@@H](O)[C@@H]1O
inactive: activation [1] -1.53% | Potency [2] | Potency [3] | Potency [4] | Potency [8]

NCCCCN(Cc1nc2ccccc2[nH]1)[C@H]1CCCc2cccnc21
inactive: activation [1] 1.43% | Potency [2] | Potency [3] | Potency [4] | Potency [5] | Potency [8] | Potency [6] | Potency [7]

CNC(=O)c1cc(Oc2ccc(NC(=O)c3cccc(C(F)(F)F)c3)cc2)ccn1
active: Potency [3] 6.34 µM
inactive: activation [1] 8.04% | Potency [2] | Potency [4] | Potency [8] | Potency [6] | Potency [7]

CC1(C)[C@H](C(=O)O)N2C(=O)C[C@H]2S1(=O)=O
inactive: activation [1] -10% and -6.44% and -12.3% | Potency [2] | Potency [3] | Potency [4] | Potency [8] | Potency [6] | Potency [7]

CNC(=O)Nc1ccc(OC)c(NC(=O)NC(=O)c2cc(F)c(F)cc2Cl)c1
inactive: activation [1] -5.67% | Potency [2] | Potency [3] | Potency [4] | Potency [9] | Potency [7]
active: Potency [6] 28.2 µM

CC1CCC23COC(=O)C2=CC(O)CC3C1(C)CCC1=CC(O)OC1=O (stereo not given)
inactive: activation [1] -3.82% | Potency [2] | Potency [3] | Potency [4] | Potency [8] | Potency [6]

O=C(c1cccc(Cl)c1F)N1CCN(Cc2cccc(Nc3nccs3)n2)CC1
inactive: activation [1] 23.9% | Potency [2] | Potency [3] | Potency [4] | Potency [6]
active: Potency [9] 35.5 µM

O=C1Nc2ccccc2-c2nc3ccccc3c(=O)n2-c2c(O)cccc21
inactive: activation [1] 23.2% | Potency [2] | Potency [3] | Potency [4] | Potency [6]

CC(C(=O)O)c1ccc2c(c1)CC(=O)c1ccccc1S2 (stereo not given)
inactive: activation [1] 0.619% and -1.69% and -1.43% | Potency [2] | Potency [3] | Potency [4] | Potency [9] | Potency [6] | Potency [7] | viability [10] 114% | Potency [11] | Potency [12] | Potency [13] | Potency [14] | Potency [15]

C=C(C)C(=O)O[C@H]1[C@H]2C(=C)C(=O)O[C@@H]2/C=C(\CO)CC/C=C(/C=O)[C@@H]1O
inactive: activation [1] -6.11% | Potency [2] | Potency [3] | Potency [4] | Potency [8]

CC1=NN(c2ccccc2)C(=O)C1
active: Potency [2] 12.6 µM | Potency [3] 6.31 µM | Potency [4] 0.794 µM | Potency [9] 8.91 µM | Potency [7] 1.42 µM
inactive: activation [1] -3.42% and 10.7% and -17% | viability [10] 112% | Potency [11] | Potency [12] | Potency [16] | Potency [14] | Potency [15]

COc1cc(/C=C/c2cc(O)cc(O[C@@H]3O[C@H](CO)[C@@H](O)[C@H](O)[C@H]3O)c2)ccc1O
active: Potency [6] 6.31 µM
inactive: activation [1] 7.63% | Potency [2] | Potency [3] | Potency [4] | Potency [8] | Potency [7]

CC1(COc2ccc3c(c2)ncn3-c2ccc3cccc(N4CCC(N)CC4)c3n2)COC1
inactive: Potency [2] | Potency [3] | Potency [4] | Potency [6] | Potency [7]
active: Potency [1] 21.3 µM | Potency [8] 14.2 µM | Potency [10] 13.2 µM | Potency [11] 7.42 µM | Potency [12] 0.0332 µM | Potency [13] 5.9 µM | Potency [16] 4.17 µM | Potency [14] 2.09 µM | Potency [15] 2.35 µM

COc1cc(NC(=O)c2ccccn2)ccc1Cl
inactive: activation [1] -5.25% | Potency [2] | Potency [3] | Potency [4] | Potency [8] | Potency [6] | Potency [7]

OC[C@@]1(O)CO[C@@H](OC[C@H]2O[C@@H](Oc3ccccc3)[C@H](O)[C@@H](O)[C@@H]2O)[C@@H]1O
inactive: activation [1] -3.82% | Potency [2] | Potency [3] | Potency [4] | Potency [8] | Potency [7]

O=C(CCCCCCNC(=O)c1cnc(N(c2ccccc2)c2ccccc2)nc1)NO
active: Potency [10] 6.61 µM | Potency [11] 5.9 µM | Potency [12] 2.35 µM | Potency [13] 7.42 µM | Potency [16] 7.42 µM | Potency [14] 7.42 µM | Potency [15] 9.34 µM
inactive: activation [1] 7.34% | Potency [2] | Potency [3] | Potency [4] | Potency [9] | Potency [7]

C=C1CC23CC1CCC2C12OC(=O)C(C)(CCC1O)C2C3C(=O)O (stereo not given)
inactive: activation [1] 21.4% | Potency [2] | Potency [3] | Potency [4] | Potency [8]

CC(C)Nc1cc(-c2c[nH]c(C(=O)N[C@H](CO)c3cccc(Cl)c3)c2)c(Cl)cn1
active: Potency [1] 4.26 µM | Potency [10] 20.9 µM | Potency [11] 2.35 µM | Potency [12] 13.2 µM | Potency [13] 4.68 µM | Potency [16] 7.42 µM | Potency [14] 7.42 µM | Potency [15] 8.33 µM
inactive: Potency [2] | Potency [3] | Potency [4] | Potency [9] | Potency [6]

CCOc1ccc2ccccc2c1C(=O)N[C@@H]1C(=O)N2[C@@H]1SC(C)(C)[C@@H]2C(=O)O
inactive: activation [1] 5.08% and -4.77% | Potency [2] | Potency [3] | Potency [4] | Potency [5] | Potency [8] | Potency [7]

C=CC(=O)N1CCCN(c2cc(NCCC(=O)O)nc(-c3ccccn3)n2)CC1
inactive: activation [1] 9.67% | Potency [2] | Potency [3] | Potency [4] | Potency [9] | Potency [6]

CC(=O)OCC(=O)[C@@]1(O)[C@H](C)C[C@H]2[C@@H]3C=C(C)C4=Cc5c(cnn5-c5ccccc5)C[C@]4(C)[C@@H]3[C@@H](O)C[C@@]21C
inactive: activation [1] 2.08% | Potency [2] | Potency [3] | Potency [4] | Potency [8] | Potency [6] | Potency [7] | viability [10] 96.5% | Potency [11] | Potency [13] | Potency [16]

COc1cc(/C=C/C(=O)O[C@H]2[C@H](OC(=O)/C=C/c3cc(OC)c(O)c(OC)c3)O[C@H](CO[C@@H]3O[C@H](CO)[C@@H](O)[C@H](O)[C@H]3O)[C@@H](O)[C@@H]2O)ccc1O
inactive: activation [1] -3.57% | Potency [2] | Potency [3] | Potency [4] | Potency [8] | Potency [7]

COc1ccnc(CCc2nc3ncccc3[nH]2)c1
inactive: activation [1] -5.73% | Potency [2] | Potency [3] | Potency [9] | Potency [8] | Potency [6] | Potency [7]

COc1cc(/C=C(\C#N)C(=O)Nc2nnc(C(F)(F)F)s2)ccc1OCc1ccc(C(F)(F)F)cc1C(F)(F)F
inactive: activation [1] -42% | Potency [2] | Potency [3] | Potency [8] | Potency [7] | viability [10] 111% | Potency [12] | Potency [13] | Potency [16] | Potency [14] | Potency [15]
